In PubChem BioAssay (EPA / NIEHS):
Activity calls are given as the source filed them. Rule for the calls: active = hit-call score of the fitted dose curve at least 0.9, where 1 is the maximum; inactive = score below 0.9.

test: CCTE_Padilla_ZF_Score.General: CCTE's 144 Hour Post-fertilization zebrafish Assay Score for General Malformation, Padilla Lab (AID 2284411)
Experimental: CCTE_Padilla_ZF_Phenotype_Score is a whole embryo, multiplexed assay using zebrafish ova exposed for 144 hours post fertilization on a 96-well plate.CCTE_Padilla_ZF_Score.General is one of one assay component(s) measured or calculated from the CCTE_Padilla_ZF_Phenotype_Score assay. It is designed to make measurements of zebrafish development as detected with brightfield microscopy of developing zebrafish embryos.Data from the assay component CCTE_Padilla_ZF_Score.General was analyzed into 1 assay endpoints. This assay endpoint, CCTE_Padilla_ZF_Score.General, was analyzed in the positive analysis fitting direction relative to DMSO as the negative control and baseline of activity. Using a type of viability reporter, gain-of-signal activity can be used to understand changes in developmentals as they relate to the whole embryo. To generalize the intended target to other relatable targets, this assay endpoint is annotated to the zebrafish development intended target family, where the subfamily is embryonic morphogenesis.
Zebrafish husbandry: Wild type adult zebrafish (Danio rerio; undefined outbred stock obtained from Aquatic Research Organisms, Hampton, NH, 03842) were housed in an AAALAC-approved animal facility at 28C with a 14:10 h light: dark cycle (lights on at 08:30 h). Adult fish (2-3 females per male; density = 15-20 adults per tank) were kept in one of several 9-liter (L) flow-through colony tanks (Aquaneering Inc., San Diego, CA). All adults in a colony tank were placed in a 2 L (static) breeding tank (Aquatic Habitats, Apopka, FL) one hour prior to light onset. Typically, adults from two to three colony tanks were mated on the same day. Two hours after light onset the adults were returned to the colony tank. All embryos were gathered from each breeder tank, pooled, and placed in a 28C water bath for 2 h, followed by two washes with 0.06% bleach (v/v) in 10% Hanks' Balanced Salt Solution (13.7 mM NaCl 0.54 mM KCl, 25 uM Na2HPO4, 130 uM CaCl2 100 um MgSO4 and 420 um NaHCO3,), hereafter referred to as Hanks' solution, for 5 min in order to remove any residual bacteria or fungi. Immediately following washing, the embryos were examined, and healthy embryos were separated from dead or unfertilized eggs and moved into fresh Hanks'. Chemical exposures: Zebrafish embryos were exposed in 96-well plates. Between 6- and 8-hours post fertilization (hpf), healthy embryos (with chorions) were transferred, one embryo per well, into 96 well (0.5 mL) microtiter plates (Cell Culture-Treated, Flat-Bottom Microplate 96 well [Corning Costar, Kennebunk, ME; Cat 09-761-145]) filled with 200 uL of Hanks' solution. A random number generator was used to assign the order in which the rows of embryos were plated in 96 well plates each week. After plating, the embryos were dosed with 0.8 uL of the chemical dosing solution then immediately sealed with AlumaSeal II (Excel Scientific Inc, Victorville, CA) to prevent volatilization of the chemicals, and then placed in a leakproof secondary container. These containers were placed in an incubator maintained on a 14:10 h light: dark cycle at 26C for rearing. On 5 dpf, live larvae were gently moved out of the plate with test chemicals and into a new 96 well mesh plate (Millipore Corp., Bedford, MA) with just the Hanks' solution. Once within the mesh well plate, the animals were rinsed with 400 uL of fresh Hanks' three times, and then the plates were covered with a non-adhesive material (Microseal A, BioRad, Hercules, CA), plate lid added, and then plate sides wrapped in Parafilm (PM992, Bermis Company, Neenah, WI), and returned to the incubator. […]

Compound	outcome	AC50
CCCCCCCCCCCCN(C)C	inactive	
Oc1c(Br)cc(Br)cc1Br		2.31 µM (active)
Cc1ccc2nc3sc(=O)sc3nc2c1		0.563 µM (active)
O=C1C=CC(=O)c2ccccc21	inactive	
COC(F)(C(F)(F)C(F)(F)F)C(F)(C(F)(F)F)C(F)(F)F (stereo not drawn)	inactive	
CCOC(=O)C(SP(=S)(OC)OC)c1ccccc1 (stereo not drawn)		8.89 µM (active)
Cc1ccccc1OP(=O)(Oc1ccccc1)Oc1ccccc1		2.78 µM (active)
OC(Cc1ccccc1Cl)(Cn1cncn1)C1(Cl)CC1 (stereo not drawn)	inactive	
C=CCOC(F)(C(F)(F)F)C(F)(F)F	inactive	
CC(C=O)Cc1ccc2c(c1)OCO2 (stereo not drawn)	inactive	
Nc1c(Oc2ccccc2)cc(O)c2c1C(=O)c1ccccc1C2=O		14 µM (active)
O=S(=O)(F)C(F)(F)C(F)(F)C(F)(F)C(F)(F)F	inactive	
CCN(CC)C(=O)C(Cl)=C(C)OP(=O)(OC)OC	inactive	
CC(F)(F)CC(F)(F)F	inactive	
O=S(=O)(c1ccc(Cl)cc1)c1cc(Cl)c(Cl)cc1Cl		27.5 µM (active)
Cc1cccc(OP(=O)(Oc2cccc(C)c2)Oc2cccc(C)c2)c1	inactive	
CCCCCCCCCCBr	inactive	
CCOP(=O)(OCC)SCCSCC	inactive	
